Measured values from the supplement of paper PMC10849652.
Targets with a hit are over-represented here; the source holds about 7,900 in all. About 0.6% of all pairs of compound and target were hits.

These targets were tested with Cc1cn(-c2cc(NC(=O)c3ccc(C)c(Nc4nccc(-c5cccnc5)n4)c3)cc(C(F)(F)F)c2)cn1 [nilotinib] (assay: log2 fold change, soluble protein after heating vs DMSO (PISA); higher = thermal stabilisation; K562 cells, 10 uM, 30 min; active = over 0.2 and 3.5 SD of the protein, either way, in both replicates (recomputed)).
In short: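 Quantification of soluble protein used TMTpro 16plex LC-MS/MS, with channel sums equalised. Samples were the supernatant after 21,000xg for 90 min of pooled aliquots from K562 cells (2×10^6 cells/mL) treated with 10 μM compound for 30 min, heated for 3 min over 48°C-58°C, and extracted in PBS with 0.5% NP-40 at 4°C. Values, from duplicates, describe thermal stability against control samples on a log2 fold-change scale.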

Chain of UniProt Q9HAV4 (Q9HAV4 whole entry, looked up): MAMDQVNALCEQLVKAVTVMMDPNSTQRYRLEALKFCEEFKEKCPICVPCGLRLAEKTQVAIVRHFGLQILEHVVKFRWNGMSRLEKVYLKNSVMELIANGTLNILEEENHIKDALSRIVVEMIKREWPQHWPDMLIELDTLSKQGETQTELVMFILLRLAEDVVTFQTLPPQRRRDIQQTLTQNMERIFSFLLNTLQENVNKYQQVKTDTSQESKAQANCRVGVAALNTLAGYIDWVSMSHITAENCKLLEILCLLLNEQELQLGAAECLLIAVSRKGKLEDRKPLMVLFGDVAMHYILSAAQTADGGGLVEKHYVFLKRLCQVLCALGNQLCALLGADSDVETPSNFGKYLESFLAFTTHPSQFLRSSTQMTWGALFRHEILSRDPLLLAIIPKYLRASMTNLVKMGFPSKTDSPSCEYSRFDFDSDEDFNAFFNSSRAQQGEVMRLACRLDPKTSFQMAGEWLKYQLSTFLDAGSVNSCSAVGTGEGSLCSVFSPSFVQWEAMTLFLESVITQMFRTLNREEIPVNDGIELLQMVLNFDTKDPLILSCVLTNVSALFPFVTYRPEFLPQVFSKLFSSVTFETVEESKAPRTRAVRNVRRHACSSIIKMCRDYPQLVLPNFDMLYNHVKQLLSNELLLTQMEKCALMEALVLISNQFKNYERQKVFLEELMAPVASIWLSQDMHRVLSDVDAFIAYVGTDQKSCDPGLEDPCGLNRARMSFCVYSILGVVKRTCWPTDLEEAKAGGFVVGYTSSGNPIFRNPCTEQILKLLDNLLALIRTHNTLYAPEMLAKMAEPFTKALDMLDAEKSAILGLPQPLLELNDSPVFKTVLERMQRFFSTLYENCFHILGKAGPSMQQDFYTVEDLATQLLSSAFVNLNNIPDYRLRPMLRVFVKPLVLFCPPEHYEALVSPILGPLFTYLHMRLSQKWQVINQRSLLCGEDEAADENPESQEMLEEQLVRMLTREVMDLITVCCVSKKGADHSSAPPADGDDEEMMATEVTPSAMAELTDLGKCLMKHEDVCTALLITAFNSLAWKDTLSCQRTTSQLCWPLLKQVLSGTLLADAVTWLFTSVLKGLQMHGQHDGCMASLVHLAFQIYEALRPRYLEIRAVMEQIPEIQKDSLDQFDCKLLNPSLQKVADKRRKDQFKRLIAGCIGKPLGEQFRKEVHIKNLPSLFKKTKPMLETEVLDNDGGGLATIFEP
Chain of UniProt Q9Y385 (Q9Y385 whole entry, looked up): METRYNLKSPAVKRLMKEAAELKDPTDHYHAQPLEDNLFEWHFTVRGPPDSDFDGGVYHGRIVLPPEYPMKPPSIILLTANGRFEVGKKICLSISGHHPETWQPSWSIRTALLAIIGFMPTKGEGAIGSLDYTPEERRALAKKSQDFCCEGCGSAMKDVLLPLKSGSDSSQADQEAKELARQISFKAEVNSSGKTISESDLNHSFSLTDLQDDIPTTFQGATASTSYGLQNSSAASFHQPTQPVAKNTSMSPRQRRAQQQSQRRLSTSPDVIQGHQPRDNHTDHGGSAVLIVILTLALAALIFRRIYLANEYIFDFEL
Chain of UniProt Q969T4 (Q969T4 whole entry, looked up): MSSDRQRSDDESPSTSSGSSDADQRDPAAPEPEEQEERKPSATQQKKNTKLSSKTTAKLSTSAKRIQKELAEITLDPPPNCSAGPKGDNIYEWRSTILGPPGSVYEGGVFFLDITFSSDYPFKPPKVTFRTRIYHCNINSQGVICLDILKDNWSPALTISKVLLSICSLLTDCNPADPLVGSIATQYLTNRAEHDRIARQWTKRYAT
Chain of UniProt O94874 (O94874 whole entry, looked up): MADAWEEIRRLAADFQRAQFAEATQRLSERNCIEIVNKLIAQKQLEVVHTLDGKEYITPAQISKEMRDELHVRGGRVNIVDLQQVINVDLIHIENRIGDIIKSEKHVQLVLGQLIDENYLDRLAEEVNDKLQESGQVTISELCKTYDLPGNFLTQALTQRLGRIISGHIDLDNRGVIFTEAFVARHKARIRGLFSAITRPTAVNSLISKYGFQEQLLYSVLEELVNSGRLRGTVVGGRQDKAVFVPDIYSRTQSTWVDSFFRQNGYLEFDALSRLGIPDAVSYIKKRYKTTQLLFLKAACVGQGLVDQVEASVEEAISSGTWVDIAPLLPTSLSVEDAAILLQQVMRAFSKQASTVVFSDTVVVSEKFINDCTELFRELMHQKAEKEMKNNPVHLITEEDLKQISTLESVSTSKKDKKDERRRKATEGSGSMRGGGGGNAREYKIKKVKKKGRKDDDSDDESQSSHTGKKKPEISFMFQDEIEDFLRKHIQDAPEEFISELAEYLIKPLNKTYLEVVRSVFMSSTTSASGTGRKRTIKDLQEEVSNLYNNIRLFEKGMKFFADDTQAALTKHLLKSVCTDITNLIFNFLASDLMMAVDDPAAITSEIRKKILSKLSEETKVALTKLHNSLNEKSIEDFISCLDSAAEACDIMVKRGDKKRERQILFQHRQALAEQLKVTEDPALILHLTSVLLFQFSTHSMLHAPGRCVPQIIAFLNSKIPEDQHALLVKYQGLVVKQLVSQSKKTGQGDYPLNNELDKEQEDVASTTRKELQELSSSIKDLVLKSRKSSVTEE
Chain of UniProt Q9UL33 (Q9UL33 whole entry, looked up): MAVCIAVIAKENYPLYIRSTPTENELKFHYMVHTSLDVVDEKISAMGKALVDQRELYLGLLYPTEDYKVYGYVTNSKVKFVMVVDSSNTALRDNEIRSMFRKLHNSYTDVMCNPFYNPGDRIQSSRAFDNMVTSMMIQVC
Chain of UniProt O75717 (O75717 whole entry, looked up): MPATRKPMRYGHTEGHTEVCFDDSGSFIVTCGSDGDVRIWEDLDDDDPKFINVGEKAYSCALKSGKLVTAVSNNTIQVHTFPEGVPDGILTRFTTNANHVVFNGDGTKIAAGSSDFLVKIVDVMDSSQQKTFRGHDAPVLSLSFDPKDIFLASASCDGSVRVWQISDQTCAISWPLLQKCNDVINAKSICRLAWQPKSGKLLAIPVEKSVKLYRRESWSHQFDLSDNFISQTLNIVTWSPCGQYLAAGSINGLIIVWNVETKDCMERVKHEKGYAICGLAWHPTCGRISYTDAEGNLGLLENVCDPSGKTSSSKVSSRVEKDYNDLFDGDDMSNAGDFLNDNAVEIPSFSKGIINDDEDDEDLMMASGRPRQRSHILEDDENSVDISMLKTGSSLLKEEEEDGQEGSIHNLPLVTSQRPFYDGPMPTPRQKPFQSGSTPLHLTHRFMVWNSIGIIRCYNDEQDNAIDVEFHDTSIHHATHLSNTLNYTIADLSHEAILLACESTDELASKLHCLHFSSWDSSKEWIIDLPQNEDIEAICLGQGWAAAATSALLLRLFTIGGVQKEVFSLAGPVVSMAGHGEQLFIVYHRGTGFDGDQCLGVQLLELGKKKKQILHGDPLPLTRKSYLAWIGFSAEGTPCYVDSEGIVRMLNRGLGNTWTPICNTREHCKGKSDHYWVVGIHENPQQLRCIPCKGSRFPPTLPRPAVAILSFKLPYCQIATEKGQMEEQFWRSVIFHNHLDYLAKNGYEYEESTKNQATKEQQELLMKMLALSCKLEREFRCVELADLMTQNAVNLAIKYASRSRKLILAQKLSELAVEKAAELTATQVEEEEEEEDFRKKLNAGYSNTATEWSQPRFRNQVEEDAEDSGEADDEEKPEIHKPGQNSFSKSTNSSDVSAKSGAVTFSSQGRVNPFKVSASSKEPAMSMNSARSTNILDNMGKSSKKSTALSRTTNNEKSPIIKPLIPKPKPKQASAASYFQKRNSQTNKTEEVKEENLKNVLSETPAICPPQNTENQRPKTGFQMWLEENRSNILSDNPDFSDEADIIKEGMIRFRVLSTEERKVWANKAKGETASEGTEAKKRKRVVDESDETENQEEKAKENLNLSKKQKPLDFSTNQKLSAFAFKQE
Chain of UniProt Q969X6 (Q969X6 whole entry, looked up): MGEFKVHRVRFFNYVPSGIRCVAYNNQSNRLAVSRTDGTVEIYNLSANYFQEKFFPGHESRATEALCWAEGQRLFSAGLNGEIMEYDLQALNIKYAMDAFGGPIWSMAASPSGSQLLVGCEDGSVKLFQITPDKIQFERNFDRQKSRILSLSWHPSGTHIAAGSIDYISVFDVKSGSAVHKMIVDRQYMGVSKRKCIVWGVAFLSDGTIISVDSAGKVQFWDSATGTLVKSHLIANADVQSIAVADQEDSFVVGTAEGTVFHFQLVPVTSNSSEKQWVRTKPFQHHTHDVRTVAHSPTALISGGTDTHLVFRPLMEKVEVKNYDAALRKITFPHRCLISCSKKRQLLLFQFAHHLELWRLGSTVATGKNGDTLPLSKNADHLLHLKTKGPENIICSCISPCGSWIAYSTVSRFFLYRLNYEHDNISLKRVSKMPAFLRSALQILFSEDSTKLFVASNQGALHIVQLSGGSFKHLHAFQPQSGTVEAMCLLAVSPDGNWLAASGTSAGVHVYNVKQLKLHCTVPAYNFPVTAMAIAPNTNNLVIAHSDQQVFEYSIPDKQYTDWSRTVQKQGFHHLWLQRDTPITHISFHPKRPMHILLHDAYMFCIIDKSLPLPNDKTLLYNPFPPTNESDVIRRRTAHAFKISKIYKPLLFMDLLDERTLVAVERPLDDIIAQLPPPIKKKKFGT
Chain of UniProt Q7Z6J8 (Q7Z6J8 whole entry, looked up): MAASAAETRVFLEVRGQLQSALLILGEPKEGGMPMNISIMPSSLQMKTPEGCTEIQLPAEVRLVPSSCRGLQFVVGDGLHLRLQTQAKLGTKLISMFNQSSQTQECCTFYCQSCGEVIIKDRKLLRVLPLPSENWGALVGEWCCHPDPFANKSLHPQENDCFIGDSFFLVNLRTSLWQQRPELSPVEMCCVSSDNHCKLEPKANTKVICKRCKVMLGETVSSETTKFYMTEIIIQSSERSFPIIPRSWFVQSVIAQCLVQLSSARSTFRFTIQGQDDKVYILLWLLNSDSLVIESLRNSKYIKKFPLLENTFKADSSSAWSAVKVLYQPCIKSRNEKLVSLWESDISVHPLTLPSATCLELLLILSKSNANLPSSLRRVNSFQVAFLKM
Chain of UniProt Q9UDW1 (Q9UDW1 whole entry, looked up): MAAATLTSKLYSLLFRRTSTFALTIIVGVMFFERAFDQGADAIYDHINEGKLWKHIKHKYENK

log2 fold change, inactive:
VTA1 (UniProt Q9NP79) -0.07
UBE4B isoform 4 (UniProt O95155) -0.051
USO1 isoform 2 (UniProt O60763) -0.039
VPS16 (UniProt Q9H269) -0.038
WAPL isoform 3 (UniProt Q7Z5K2) -0.011
VTI1A (UniProt Q96AJ9) -0.006
VPS8 (UniProt Q8N3P4) -0.162
UFL1 (UniProt O94874) -0.119
UTP4 (UniProt Q969X6) 0.021
UTP14A (UniProt Q9BVJ6) 0.011
UGGT1 (UniProt Q9NYU2) -0.015
VPS18 (UniProt Q9P253) -0.052
UBA6 0.062
TMEM161A (UniProt Q9NX61) -0.157
TNFRSF10A (UniProt O00220) 0.061
TRMT61A (UniProt Q96FX7) 0.036
TRAPPC8 (UniProt Q9Y2L5) -0.055
UBE2S (UniProt Q16763) -0.008
UBE2E3 (UniProt Q969T4) -0.126
UCHL5 (UniProt Q9Y5K5) -0.06
VTI1B (UniProt Q9UEU0) 0.013
TNPO1 (UniProt Q92973) -0.037
UQCR10 (UniProt Q9UDW1) -0.003
TMEM87B (UniProt Q96K49) 0.037
USP34 (UniProt Q70CQ2) -0.054
USP14 (UniProt P54578) -0.006
VPS51 (UniProt Q9UID3) -0.089
UBE2J1 (UniProt Q9Y385) -0.076
UBE3D (UniProt Q7Z6J8) 0.043
TRAM1 (UniProt Q15629) -0.075
TOP2A isoform 4 (UniProt P11388) -0.119
XPNPEP3 (UniProt Q9NQH7) -0.034
TRAPPC2L (UniProt Q9UL33) -0.062
XPO5 (UniProt Q9HAV4) -0.07
WDHD1 (UniProt O75717) -0.005
VDAC1 (UniProt P21796) 0.006
